According to PubChem BioAssay (EPA / NIEHS):
Values joined by “and” are separate entries in the source; they are usually repeats but may differ in a detail not shown here. Identical values can stand only once. A structure can be active in one record and inactive in another. Active and inactive are the calls of the source. How the source made its calls: active means hit-call score of the fitted dose curve at least 0.9, where 1 is the maximum; inactive means score below 0.9.

assay: ATG_CRE_CIS: Attagene CIS-FACTORIAL HepG2 Assay for human cAMP Responsive Element (CRE) binding protein 3 (AID 2282926); conditions: HepG2 CRE cis-reporter, Attagene multiplexed mRNA; actives raise or lower the signal
How it was run: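 HepG2 cells transiently transfected with cis-element-driven multiple reporter transcription units; CRE reporter mRNA measured 24 h after dosing by RT-PCR, 6-FAM labelling, HpaI digestion and capillary electrophoresis. Bidirectional fit versus DMSO baseline.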

outcome, inactive:
Nc1cc(Cl)c(-c2cc(Cl)c(N)cc2Cl)cc1Cl
CC(C)(C)c1ccc(O)c(O)c1
O=C(O)C(=O)O
CCCCCCCCCCCC[N+](C)(C)CCCCCCCCCCCC
CCCCCCCC(OC)OC
CC(C)c1c(C(=O)Nc2ccccc2)c(-c2ccccc2)c(-c2ccc(F)cc2)n1CC[C@@H](O)C[C@@H](O)CC(=O)O
CCOC(C)=O
CCCCc1ccc2ccccc2c1S(=O)(=O)O
CCC(C)c1ccccc1O (configuration not stated)
CCCCCc1ccc(O)cc1
NS(=O)(=O)O
CN(C)c1ccc(C(=C2C=CC(=[N+](C)C)C=C2)c2ccccc2)cc1
O=P(O)(O)CCC(F)(F)C(F)(F)C(F)(F)C(F)(F)C(F)(F)C(F)(F)C(F)(F)C(F)(F)F
Oc1ccc(Cc2ccccc2O)cc1

AC50, active:
CC(C)(C)c1ccc(O)c(O)c1 47.8 µM and 181 µM
Cn1sccc1=O 154 µM
CN(C)c1ccc(C(=C2C=CC(=[N+](C)C)C=C2)c2ccccc2)cc1 2.56 µM
